Measurements as given in PubChem BioAssay (NCI).
The panel holds about 83,000 compounds, 20% with a hit somewhere; the sample as a whole holds those more often.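 96-well plates, one dose, 48 hours. Percent growth reported; active if below 10.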 The source made the active and inactive calls.

Key:
Assay in all cases: NCI-60 one-dose screen, 48 h (100 = growth as untreated, 0 = no growth, -100 = all killed)
HCT-15 colon = settings: 10 µM unless noted
HT29 colon = settings: 10 µM unless noted
SNB-75 CNS = settings: 10 µM unless noted
SNB-19 CNS = settings: 10 µM unless noted
U251 CNS = settings: 10 µM unless noted
PC-3 prostate = settings: 10 µM unless noted
SK-MEL-5 melanoma = settings: 10 µM unless noted
UACC-62 melanoma = settings: 10 µM unless noted
LOX IMVI melanoma = settings: 10 µM
SK-MEL-28 melanoma = settings: 10 µM unless noted
SK-MEL-2 melanoma = settings: 10 µM unless noted
EKVX NSCLC = settings: 10 µM unless noted
SN12C renal = settings: 10 µM unless noted
UO-31 renal = settings: 10 µM unless noted
TK-10 renal = settings: 10 µM unless noted
ACHN renal = settings: 10 µM unless noted
CAKI-1 renal = settings: 10 µM unless noted
A498 renal = settings: 10 µM unless noted
CCRF-CEM leukemia = settings: 10 µM unless noted
MOLT-4 leukemia = settings: 10 µM unless noted

Measured: growth

COc1cc(/C=C2\C(=N)N=C(SCc3nc4ccccc4[nH]3)NC2=O)ccc1O
inactive: HCT-15 colon 96.3% | HT29 colon 110% | SNB-75 CNS 102% | SNB-19 CNS 104% | U251 CNS 105% | PC-3 prostate 94.2% | SK-MEL-5 melanoma 98.5% | UACC-62 melanoma 89% | LOX IMVI melanoma 88% | SK-MEL-28 melanoma 110% | SK-MEL-2 melanoma 105% | EKVX NSCLC 101% | SN12C renal 103% | UO-31 renal 64.2% | TK-10 renal 155% | ACHN renal 98.1% | CAKI-1 renal 86% | A498 renal 113% | CCRF-CEM leukemia 99.4% | MOLT-4 leukemia 99.2%

CCCCCCn1c(O)c(N=Nc2nc(-c3cc4ccccc4oc3=O)cs2)c2ccccc21
inactive: HCT-15 colon 36.7% | SNB-75 CNS 81.4% | SNB-19 CNS 40% | SK-MEL-2 melanoma 79.7% | SN12C renal 63.8% | UO-31 renal 75.1% | TK-10 renal 90.4% | ACHN renal 81.4% | CAKI-1 renal 58.9% | A498 renal 88% | MOLT-4 leukemia 23.4%
active: HT29 colon -39.7% | U251 CNS -57.5% | PC-3 prostate -2.73% | SK-MEL-5 melanoma -64.8% | UACC-62 melanoma -2.7% | LOX IMVI melanoma -63.9% | EKVX NSCLC 1.67% | CCRF-CEM leukemia 5.68%

COC(=O)/C=C/c1cccc2c1C(=O)NC(C)(c1cc3ccccc3oc1=O)N2 (centres undefined)
inactive: HCT-15 colon 36.3% | HT29 colon 69.8% | SNB-75 CNS 41.6% | SNB-19 CNS 81.5% | U251 CNS 57.9% | PC-3 prostate 58.9% | SK-MEL-5 melanoma 78.5% | UACC-62 melanoma 42.8% | LOX IMVI melanoma 38.9% | SK-MEL-28 melanoma 75.4% | EKVX NSCLC 78.2% | SN12C renal 73.8% | UO-31 renal 31.3% | TK-10 renal 49% | ACHN renal 30.8% | CAKI-1 renal 20.7% | A498 renal 49.7% | CCRF-CEM leukemia 83.7% | MOLT-4 leukemia 63%
active: SK-MEL-2 melanoma -2.01%

O=c1cc(-c2ccccc2)oc2cc(OCCCC[P+](c3ccccc3)(c3ccccc3)c3ccccc3)cc(O)c12
active: HCT-15 colon -94.2% | HT29 colon -65% | SNB-75 CNS -80.7% | SNB-19 CNS -44.5% | U251 CNS -57.4% | PC-3 prostate -87.3% | SK-MEL-5 melanoma -98.4% | UACC-62 melanoma -59.5% | LOX IMVI melanoma -90.1% | SK-MEL-28 melanoma -98.4% | SK-MEL-2 melanoma -94.1% | EKVX NSCLC -97.6% | SN12C renal -49.5% | UO-31 renal -97.1% | TK-10 renal -81.8% | ACHN renal -100% | CAKI-1 renal -97.1% | A498 renal -83.3% | MOLT-4 leukemia -41.7%

COc1ccc(C(=O)/C=C/c2ccc(Oc3nc(Nc4ccc(F)cc4)nc(N(C)C)n3)c(OC)c2)cc1
inactive: HCT-15 colon 33.8% | HT29 colon 59% | SNB-75 CNS 66.4% | SNB-19 CNS 63.4% | U251 CNS 11.4% | PC-3 prostate 50.5% | SK-MEL-5 melanoma 32.9% | UACC-62 melanoma 41% | SK-MEL-28 melanoma 76.7% | EKVX NSCLC 75.6% | SN12C renal 32.2% | UO-31 renal 42.9% | TK-10 renal 95.7% | ACHN renal 36.9% | CAKI-1 renal 49% | A498 renal 78.3% | CCRF-CEM leukemia 19.2% | MOLT-4 leukemia 10.8%
active: SK-MEL-2 melanoma -8.47%

COc1ccc(C(=O)/C=C/c2ccc(OC)c(OCc3ccccc3)c2)cc1OC
inactive: SNB-75 CNS 39.7% | SNB-19 CNS 17.3% | PC-3 prostate 25.1% | SK-MEL-5 melanoma 31.9% | UACC-62 melanoma 14.8% | SK-MEL-2 melanoma 55.8% | EKVX NSCLC 25.2% | UO-31 renal 19.3% | TK-10 renal 20.5% | ACHN renal 21.8% | CAKI-1 renal 39.4% | A498 renal 108% | CCRF-CEM leukemia 12.9%
active: HCT-15 colon 1.81% | HT29 colon 5.47% | U251 CNS 7.69% | LOX IMVI melanoma -26% | SN12C renal 7.92% | MOLT-4 leukemia 8.07%

O=C(NN1C(=O)/C(=C/C=C/c2ccc([N+](=O)[O-])o2)SC1=S)c1ccc(Cl)cc1
active: HCT-15 colon -75.6% | HT29 colon -76.4% | SNB-75 CNS -93.4% | SNB-19 CNS -100% | U251 CNS -97.4% | PC-3 prostate -34.7% | SK-MEL-5 melanoma -100% | UACC-62 melanoma -100% | LOX IMVI melanoma -97.3% | SK-MEL-28 melanoma -99.7% | SK-MEL-2 melanoma -90.8% | EKVX NSCLC -97.4% | SN12C renal -98.6% | UO-31 renal -100% | TK-10 renal -99% | ACHN renal -100% | CAKI-1 renal -100% | A498 renal -93.7% | CCRF-CEM leukemia -14.7% | MOLT-4 leukemia 2.15%

O=C(/C=C/c1ccc(-c2ccccc2)cc1)c1nc2ccccc2n1Cc1ccc(Br)cc1
active: MOLT-4 leukemia -14.4%
inactive: HCT-15 colon 37.3% | HT29 colon 41.6% | SNB-75 CNS 56.8% | SNB-19 CNS 57.8% | U251 CNS 27.4% | PC-3 prostate 48.2% | SK-MEL-5 melanoma 72.2% | UACC-62 melanoma 50.2% | SK-MEL-28 melanoma 58.5% | SK-MEL-2 melanoma 65.8% | EKVX NSCLC 52.3% | SN12C renal 77.2% | UO-31 renal 46.3% | TK-10 renal 35.3% | ACHN renal 32.7% | CAKI-1 renal 50.4% | A498 renal 104% | CCRF-CEM leukemia 11.1%

O=C(O)c1cccc(-c2ccc(/C=N/NC(=O)c3[nH]c4ccc(Br)cc4c3-c3ccccc3)o2)c1
inactive: HCT-15 colon 70.4% | HT29 colon 107% | SNB-75 CNS 57.8% | SNB-19 CNS 30.7% | U251 CNS 34.7% | PC-3 prostate 86.4% | SK-MEL-5 melanoma 84.2% | UACC-62 melanoma 35.5% | SK-MEL-28 melanoma 53.2% | SK-MEL-2 melanoma 61.4% | EKVX NSCLC 86.3% | SN12C renal 81.5% | UO-31 renal 81% | TK-10 renal 117% | ACHN renal 89.9% | CAKI-1 renal 96.4% | A498 renal 95.3% | MOLT-4 leukemia 63.6%
active: CCRF-CEM leukemia 9.68%

N#Cc1c(-c2cccnc2)cc(-c2ccc3ccccc3c2)[nH]c1=O
inactive: HCT-15 colon 80.7% | HT29 colon 111% | SNB-75 CNS 14.4% | SNB-19 CNS 66.1% | U251 CNS 77.7% | PC-3 prostate 95.5% | SK-MEL-5 melanoma 78.2% | UACC-62 melanoma 93.8% | SK-MEL-28 melanoma 104% | SK-MEL-2 melanoma 110% | EKVX NSCLC 87.1% | SN12C renal 74.3% | UO-31 renal 79% | TK-10 renal 109% | ACHN renal 90.2% | CAKI-1 renal 89.7% | A498 renal 111% | CCRF-CEM leukemia 82% | MOLT-4 leukemia 91.5%

C/C(=N\N=C1/C(=O)Nc2ccc(Cl)cc21)c1ccc2c(c1)Nc1ccccc1S2
active: HCT-15 colon 0.895% | HT29 colon -31.1% | SNB-75 CNS 8.6% | U251 CNS -32.1% | PC-3 prostate -5.59% | SK-MEL-5 melanoma -15.6% | SK-MEL-28 melanoma -48.9% | SK-MEL-2 melanoma -13.6% | SN12C renal -16.2% | ACHN renal -3.77% | CAKI-1 renal 6.63% | CCRF-CEM leukemia 9.58% | MOLT-4 leukemia -1.18%
inactive: SNB-19 CNS 18.7% | UACC-62 melanoma 13.5% | EKVX NSCLC 12.6% | UO-31 renal 18.2% | TK-10 renal 22.4% | A498 renal 23.7%

CC(C)c1ccc2c(N)c(C(=O)Nc3ccc(C(F)(F)F)cn3)sc2n1
inactive: HCT-15 colon 58.7% | HT29 colon 69.5% | SNB-75 CNS 78.6% | SNB-19 CNS 71.5% | U251 CNS 62.9% | PC-3 prostate 44.7% | UACC-62 melanoma 69.7% | SK-MEL-28 melanoma 77.3% | SK-MEL-2 melanoma 77.6% | EKVX NSCLC 26.4% | SN12C renal 70.5% | UO-31 renal 62% | TK-10 renal 76.5% | ACHN renal 49% | CAKI-1 renal 55.2% | A498 renal 115% | CCRF-CEM leukemia 34.1%
active: SK-MEL-5 melanoma 5.02% | MOLT-4 leukemia 7.3%

COc1ccc2[nH]cc(-c3nc(N)nnc3-c3cn(C)c4ncccc34)c2c1
inactive: HCT-15 colon 44.4% | HT29 colon 35.6% | SNB-75 CNS 14.2% | SNB-19 CNS 63.8% | U251 CNS 60.1% | PC-3 prostate 68.4% | SK-MEL-5 melanoma 31.2% | UACC-62 melanoma 37.7% | SK-MEL-28 melanoma 62.3% | SK-MEL-2 melanoma 49.4% | EKVX NSCLC 63.7% | SN12C renal 59.6% | UO-31 renal 43.9% | TK-10 renal 93.1% | ACHN renal 67.3% | CAKI-1 renal 38.8% | A498 renal 104% | CCRF-CEM leukemia 67.7% | MOLT-4 leukemia 41.3%

O=C(/C=C/c1cccc(OCc2ccccc2)c1)c1nc2ccccc2[nH]1
inactive: SNB-75 CNS 66.8% | SNB-19 CNS 53.6% | PC-3 prostate 25.9% | SK-MEL-5 melanoma 72.1% | UACC-62 melanoma 56% | SK-MEL-28 melanoma 94.9% | SK-MEL-2 melanoma 100% | EKVX NSCLC 36.4% | SN12C renal 59% | UO-31 renal 33.2% | TK-10 renal 62.8% | ACHN renal 62.5% | CAKI-1 renal 66.1% | A498 renal 91.3% | CCRF-CEM leukemia 10.2%
active: HCT-15 colon -75.5% | HT29 colon -45.7% | U251 CNS -65.8% | MOLT-4 leukemia 5.98%
